Potency and outcome data for 9 molecules are collected here from PubChem BioAssay (Tox21).

Records with an inconclusive call do not appear. A number with no mark means an inactive call. Activity calls are given as the source filed them. Unless noted, the call rests on the fitted dose curve; in most records, active means well fitted curve in the direction sought with a large enough effect in the repeat runs; inconclusive means weak or mixed curves; inactive means no such curve, though single readings can be large; an effect the other way counts as inactive or inconclusive.

The target of assay [1] is Retinoic acid receptor RXR-alpha (Homo sapiens) (UniProt P19793). Kind of assay: qHTS assay to identify small molecule agonists of the RXR signaling pathway (AID 1159527; calls by dose curve; further: nearly all actives have a fitted effect of over 35% in size). An outline of the steps: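 Beta-lactamase reporter assay, agonist format. Engineered HEK 293T line, charcoal-stripped FBS at 2%, overnight (16 hr) exposure, fluorescence at 460 and 530 nm after 405 nm excitation.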
Retinoic acid receptor RXR-alpha (Homo sapiens), sequence (P19793 whole entry, looked up): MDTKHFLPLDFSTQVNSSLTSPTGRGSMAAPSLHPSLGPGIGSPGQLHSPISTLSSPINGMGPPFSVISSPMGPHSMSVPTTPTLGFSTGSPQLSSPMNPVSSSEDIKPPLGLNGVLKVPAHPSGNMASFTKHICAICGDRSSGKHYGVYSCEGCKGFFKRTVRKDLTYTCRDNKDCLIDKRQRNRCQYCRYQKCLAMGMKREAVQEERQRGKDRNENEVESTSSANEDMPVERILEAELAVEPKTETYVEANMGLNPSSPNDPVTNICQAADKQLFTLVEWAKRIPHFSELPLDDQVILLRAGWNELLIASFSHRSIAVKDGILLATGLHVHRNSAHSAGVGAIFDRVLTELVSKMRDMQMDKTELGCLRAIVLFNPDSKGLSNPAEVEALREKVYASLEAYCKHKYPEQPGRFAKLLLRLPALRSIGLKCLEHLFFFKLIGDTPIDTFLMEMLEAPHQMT
Background: In qHTS, concentration-response curves come from the screen itself.

Assay [2] can be described thus: qHTS assay to identify small molecule agonists of the RXR signaling pathway - cell viability counter screen (AID 1159529).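 Further: HEK 293T cells carrying an RXR-alpha UAS beta-lactamase reporter; nearly all actives have a fitted effect of over 50% in size.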 An outline of the steps: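 Same-well viability check after the LiveBLAzer FRET read: CellTiter-Glo added, luminescence measured after 30 min at room temperature. Reporter HEK 293T cells had been treated with compounds for 16 hr following a 5 hr preincubation.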

The nature of assay [3]: qHTS assay to identify small molecule antagonists of the retinoid acid receptor (RAR) signaling pathway - cell viability counter screen (AID 1159551). Further: nearly all actives have a fitted effect of over 35% in size. An outline of the steps: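 ATP-based viability, C3RL4 cells, 6 h at 37 C with 1 uM final retinol co-added after compound; luminescence read 30 min post CellTiter-Glo, RT.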
Assay [4] is described as follows: qHTS assay to identify small molecule antagonists of the retinoic acid receptor (RAR) signaling pathway (AID 1159552; further: nearly all actives have a fitted effect of over 50% in size). The method, boiled down: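 Readout: luciferase luminescence, 30 min post-reagent at RT. Setup: C3RL4 RARE reporter cells, compounds plus retinol 1 uM final, 6 hr incubation at 37 C and 5% CO2.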
Assay [5] can be described thus: qHTS assay to identify small molecule agonists of the retinoic acid receptor (RAR) signaling pathway (AID 1159553). To be noted: C3RL4 RARE luciferase reporter, agonist, 6 h; activation: at 73.3 µM (top of the series). The method, boiled down: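 Quantitative high-throughput format: the Tox21 10K library was tested on C3RL4 RARE-luciferase cells for 6 hr at 37 C and 5% CO2, with luminescence measured after a 30 min room-temperature reagent step.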

Assay [6] can be described thus: qHTS assay to identify small molecule antagonists of the estrogen related receptor (ERR) signaling pathway from Tox21 library - cell viability counter screen (AID 1224834). Further: nearly all actives have a fitted effect of over 30% in size. The method, boiled down:
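Compounds in DMSO were pinned onto ERR cells that had been incubated for 6 h, and the plates were held at 37 C for 17.5 h. CellTiter-Fluor reagent was then added and fluorescence was measured after 30 min.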

Assay [7] concerns the target Luciferin 4-monooxygenase (Photinus pyralis) (UniProt P08659). Kind of assay: qHTS assay to identify small molecule inhibitors of firefly luciferase (AID 1224835). Further: nearly all actives have a fitted effect of over 25% in size. An outline of the steps: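 Biochemical qHTS: compounds run as interplate titrations against purified firefly enzyme, with D-luciferin and ATP each at its KM concentration. Light output recorded by CCD imaging.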

Assay [8] is described as follows: qHTS assay to identify small molecule agonists of the constitutive androstane receptor (CAR) signaling pathway - cell viability counter screen (AID 1224836). Further: nearly all actives have a fitted effect of over 45% in size. An outline of the steps: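 Compound titrations (15 concentrations) went onto HepG2-CYP2B6-hCAR cells 4 h after seeding, alongside PK11195 at a final 0.75 uM; a 23 h, 37 C/5% CO2 incubation preceded CellTiter-Fluor viability measurement.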

The nature of assay [9]: qHTS assay to identify small molecule antagonists of the constitutive androstane receptor (CAR) signaling pathway - cell viability counter screen (AID 1224837). Further: nearly all actives have a fitted effect of over 45% in size. An outline of the steps: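 Cells are seeded, rested 4 hr at 37 C/5% CO2, dosed with compound (15-point series) and 50 nM CITCO, incubated a further 23 hr, and then CellTiter-Fluor reagent is added before fluorescence is read. The line is HepG2 with stable hCAR and CYP2B6-2.2kb.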

The target of assay [10] is Nuclear receptor subfamily 1 group I member 3 (Homo sapiens) (UniProt Q14994). Kind of assay: qHTS assay to identify small molecule antagonists of the constitutive androstane receptor (CAR) signaling pathway (AID 1224838).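 Further: HepG2 cells stably expressing hCAR with CYP2B6 luciferase reporter stimulated by CITCO; nearly all actives have a fitted effect of over 40% in size.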 Further: potency means the concentration at half of the fitted maximal effect. An outline of the steps:
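Luminescence from a CYP2B6-2.2kb promoter reporter in hCAR-expressing HepG2 cells reflects CAR signaling. Cells received compounds at 15 concentrations and 50 nM CITCO (final), then incubated 24 h at 37 C/5% CO2.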

For assay [11] the target is unchanged. Kind of assay: qHTS assay to identify small molecule agonists of the constitutive androstane receptor (CAR) signaling pathway (AID 1224839).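 Further: HepG2 cells stably carrying human CAR and a CYP2B6 luciferase reporter; nearly all actives have a fitted effect of over 15% in size.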 An outline of the steps: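 In this screen, CAR-driven CYP2B6 promoter activity is measured by luminescence in HepG2-CYP2B6-hCAR cells after 24 h with test compounds and 0.75 uM PK11195 (final concentration).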
A short description of assay [12]: qHTS assay to identify small molecule antagonists of the estrogen related receptor signaling pathway with the pleiotropic PPARgamma coactivator (PGC) from Tox21 10K library - cell viability counter screen (AID 1224840; active means well fitted cell-killing curve with a large enough effect in the repeat runs, not every such curve was filed as active; further: nearly all actives have a fitted effect of over 40% in size). The method, boiled down: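 Cell viability is measured by CellTiter-Fluor fluorescence in PGC/ERR cells that receive compounds after a 6-hour attachment period and are then incubated 17.5 hours at 37 C.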

A short description of assay [13]: qHTS assay to identify small molecule agonists of the hypoxia (HIF-1) signaling pathway - cell viability counter screen (AID 1224844; calls by dose curve; further: nearly all actives have a fitted effect of over 50% in size). The method, boiled down:
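Viability counter screen: HRE-bla ME-180 cells plated 5 hrs before compound addition, treated 17 hrs at 37C and 5% CO2, then CellTiter-Glo added after the FRET reporter read; luminescence after 30 min.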

The nature of assay [14]: qHTS assay to identify small molecule agonists of H2AX (AID 1224845; active means well fitted activation curve with a large enough effect in the signal ratio in the repeat runs, not every such curve was filed as active; the % refers to the signal ratio). The method, boiled down: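 Wild-type CHO-K1 cells, plated overnight, exposed 3hr at 37C to 15 concentrations (0.76% DMSO final). Lysed, then HTRF anti-pH2AX (S139) cryptate and anti-H2AX-d2 antibodies, 24 hr room temperature; 665/620 nm emission read.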
Assay [15] can be described thus: qHTS assay to identify small molecule agonists of the hypoxia (HIF-1) signaling pathway (AID 1224846; active means well fitted activation curve with a large enough effect in the signal ratio in the repeat runs, not every such curve was filed as active; the % refers to the signal ratio). The method, boiled down:
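Agonist mode reporter screen. ME-180 cells stably expressing bla under HRE control received test compounds in DMSO for 17 hrs (37C, 5% CO2), and beta-lactamase activity was then detected with the CCF4-AM FRET substrate.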

Assay [16] in a line: qHTS assay to identify small molecule agonists of H2AX - cell viability counter screen (AID 1224847; calls by dose curve; further: top concentration of the series differs between compounds; nearly all actives have a fitted effect of over 30% in size). An outline of the steps:
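Read-out: CellTiter-Glo luminescence, 30 min RT. Cells: wild-type CHO-K1, 1000/well, 10% FBS, plated overnight at 37C. Treatment: 15 concentrations, 3 hr, 37C, 0.76% DMSO.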

Assay [17] in a line: qHTS assay to identify small molecule antagonists of the estrogen related receptor signaling pathway with the pleiotropic PPARgamma coactivator (PGC) from Tox21 10K library (AID 1224841; call rule not given here; further: actives are mostly falling curves and most rising ones were filed inactive; nearly all actives have a fitted effect of over 50% in size). The method, boiled down:
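Cells stably carrying the PGC/ERR reporter, seeded at 2,000 per well, received pin-transferred compounds 6 h post-plating. Exposure lasted 18 h at 37 C. Signal: One-Glo luminescence.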

A short description of assay [18]: qHTS assay to identify small molecule agonists of the estrogen related receptor signaling pathway with the pleiotropic PPARgamma coactivator (PGC) from Tox21 10K library (AID 1224842). Further: nearly all actives have a fitted effect of over 15% in size. The method, boiled down: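 PGC/ERR reporter cell line, 2,000 cells per well, incubated 6 h at 37 C before 23 nL compound in DMSO was added. After 18 h at 37 C, One-Glo luminescence read following 30 min at room temperature.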

The nature of assay [19]: qHTS assay to identify small molecule antagonists of the estrogen related receptor (ERR) signaling pathway from Tox21 library (AID 1224848). Further: nearly all actives have a fitted effect of over 50% in size. An outline of the steps:
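Compounds dissolved in DMSO are pin-transferred onto ERR reporter cells (2,000 per well) that have settled for 6 h at 37 C. Plates then incubate 18 h at 37 C before ONE-Glo luciferase reagent and a luminescence read 30 min later.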

In assay [20] the target is Thyrotropin receptor (Homo sapiens) (UniProt P16473). Kind of assay: qHTS assay to identify small molecule agonists of the thyroid stimulating hormone receptor (TSHR) signaling pathway (AID 1224843; calls by dose curve; further: nearly all actives have a fitted effect of over 45% in size). The method, boiled down:
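HEK293/TSHR, 800 cells/well; cpd 30 min RT; add cAMP-d2 + anti-cAMP-cryptate, 1 h RT; fluorescence read on plate reader. 15-pt titration, n=3.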

Nuclear receptor subfamily 1 group I member 3 (Homo sapiens), sequence (Q14994 whole entry, looked up): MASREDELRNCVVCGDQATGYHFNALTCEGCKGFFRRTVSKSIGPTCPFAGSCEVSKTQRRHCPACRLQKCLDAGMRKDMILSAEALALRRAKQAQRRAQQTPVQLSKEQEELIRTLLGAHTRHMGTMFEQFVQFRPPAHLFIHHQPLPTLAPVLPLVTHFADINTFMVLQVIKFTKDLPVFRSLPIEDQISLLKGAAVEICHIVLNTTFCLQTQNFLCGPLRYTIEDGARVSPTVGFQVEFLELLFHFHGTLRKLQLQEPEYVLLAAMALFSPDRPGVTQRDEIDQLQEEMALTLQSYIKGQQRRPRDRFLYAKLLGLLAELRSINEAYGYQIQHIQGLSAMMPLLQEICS
Thyrotropin receptor (Homo sapiens), sequence (P16473 whole entry, looked up): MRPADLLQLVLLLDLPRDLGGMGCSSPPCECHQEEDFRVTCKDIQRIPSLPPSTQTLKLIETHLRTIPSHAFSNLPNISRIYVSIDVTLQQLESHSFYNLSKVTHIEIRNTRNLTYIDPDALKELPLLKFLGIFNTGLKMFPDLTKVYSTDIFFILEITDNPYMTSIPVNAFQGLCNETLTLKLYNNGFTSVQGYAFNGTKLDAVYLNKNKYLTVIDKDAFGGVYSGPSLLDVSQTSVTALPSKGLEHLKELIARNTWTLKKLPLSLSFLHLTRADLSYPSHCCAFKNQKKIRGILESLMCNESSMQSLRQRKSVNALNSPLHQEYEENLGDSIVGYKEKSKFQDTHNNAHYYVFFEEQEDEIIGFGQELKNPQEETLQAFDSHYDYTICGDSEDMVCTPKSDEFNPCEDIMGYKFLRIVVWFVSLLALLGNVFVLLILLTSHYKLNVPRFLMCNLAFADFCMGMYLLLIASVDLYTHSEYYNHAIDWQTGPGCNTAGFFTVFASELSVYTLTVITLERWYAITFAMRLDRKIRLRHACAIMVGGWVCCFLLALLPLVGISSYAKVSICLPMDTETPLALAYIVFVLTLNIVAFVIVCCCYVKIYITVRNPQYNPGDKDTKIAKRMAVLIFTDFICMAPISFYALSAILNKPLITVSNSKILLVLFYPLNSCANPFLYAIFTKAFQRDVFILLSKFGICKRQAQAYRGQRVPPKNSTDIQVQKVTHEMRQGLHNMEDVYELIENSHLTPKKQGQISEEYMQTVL
Luciferin 4-monooxygenase (Photinus pyralis), sequence (P08659 whole entry, looked up): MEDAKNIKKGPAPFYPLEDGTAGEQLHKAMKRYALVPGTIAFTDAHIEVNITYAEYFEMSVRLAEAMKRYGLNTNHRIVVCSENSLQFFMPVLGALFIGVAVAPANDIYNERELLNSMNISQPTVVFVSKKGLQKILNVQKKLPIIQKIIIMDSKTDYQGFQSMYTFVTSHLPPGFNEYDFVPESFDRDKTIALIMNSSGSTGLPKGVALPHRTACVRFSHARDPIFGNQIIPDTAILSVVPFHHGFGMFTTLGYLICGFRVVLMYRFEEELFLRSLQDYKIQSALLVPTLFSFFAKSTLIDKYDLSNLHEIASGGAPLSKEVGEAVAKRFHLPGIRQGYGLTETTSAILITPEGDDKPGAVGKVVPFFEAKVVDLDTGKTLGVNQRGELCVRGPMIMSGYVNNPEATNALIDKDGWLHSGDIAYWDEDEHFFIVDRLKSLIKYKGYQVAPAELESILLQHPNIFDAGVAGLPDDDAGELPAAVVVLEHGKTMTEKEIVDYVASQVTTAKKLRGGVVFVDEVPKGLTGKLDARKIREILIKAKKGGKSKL

Regarding `O=S1(=O)CCCC1`, the Potency entry in [1], in assay [4], in assay [5], in assay [6], in assay [7] and in assay [9] was “inactive” throughout. Also, the Potency entry in [10], in [11] and in assay [16] was “inactive” throughout. For the same molecule, the result in assay [2], in assay [3], in [8], in assay [12], in [13] and in assay [14] was inactive. In addition, the molecule was called inactive in assay [15].

In the case of `CCCOC(=O)CCCCC(=O)OCCC`, the Potency result in assay [1], in assay [4], in assay [5], in [6], in assay [7] and in assay [9] was “inactive” each time. Moreover, the Potency entry in [17], in [16] and in [19] was “inactive” each time. Besides, the molecule was classed as inactive in assay [2], in assay [3], in assay [8], in assay [12], in [18] and in [13]. In addition, the result in [14] and in [15] was inactive.

In the case of `C=C[C@@H](C)CCC=C(C)C`, the Potency entry in [1], in assay [4], in assay [5], in assay [6], in assay [7] and in assay [9] was “inactive” throughout. Also, the Potency result in assay [16] is “inactive”. The molecule was classed as inactive in [2], in assay [3], in assay [8], in assay [12], in assay [20] and in [13]. The call in assay [14] and in [15] was inactive.

`CCCCCCCCOC(C)=O`: the Potency entry in assay [1], in [4], in assay [5], in assay [6], in assay [7] and in [9] was “inactive” in each case. Further, the Potency result in assay [17], in assay [16] and in assay [19] was “inactive” throughout. In addition, the result in assay [2], in [3], in assay [8], in [12], in assay [18] and in [20] was inactive. Besides, the call in assay [13], in assay [14] and in assay [15] was inactive.

Turning to `CCC1Nc2cc(Cl)c(S(N)(=O)=O)cc2S(=O)(=O)N1` (configuration not stated), the Potency result in assay [1], in [4], in assay [5], in assay [6], in [7] and in [9] was “inactive” in each case. Further, in assay [16], the Potency entry is “inactive”. Moreover, the molecule was called inactive in [2], in assay [3], in assay [8], in [12], in assay [20] and in [13]. Besides, the call in assay [14] and in [15] was inactive.

For the molecule `Cc1ccc2c(c1)c1c3n2CCNC3CCC1` (configuration not stated), the Potency result in [1], in [4], in [5], in [6], in assay [7] and in assay [11] was “inactive” each time. The call in [2], in [3], in [12], in [20], in assay [13] and in [14] was inactive. Besides, in assay [10], the Potency was 750 nM (active).

Regarding `CO[Si](CCCS)(OC)OC`, the Potency entry in assay [1], in assay [4], in [5], in assay [6], in assay [9] and in [16] was “inactive” throughout. In addition, the outcome in assay [2], in assay [3], in assay [8], in assay [12], in assay [20] and in assay [13] was inactive. Also, the molecule was classed as inactive in assay [14] and in [15].

For the molecule `Nc1ccc(S(=O)(=O)NC(=O)c2ccccc2)cc1`, the Potency result in assay [1], in assay [4], in assay [5], in assay [6], in [9] and in assay [16] was “inactive” throughout. Moreover, the molecule was classed as inactive in assay [2], in [3], in assay [8], in assay [12], in assay [20] and in assay [13].

On to `CCCO`, for which the Potency entry in assay [1], in assay [4], in assay [5], in [6] and in [9] was “inactive” in each case. The molecule was called inactive in assay [2], in [3], in assay [8], in assay [12], in [13] and in assay [14]. The outcome in assay [15] was inactive.
